Results filed as inconclusive are left out. Activity calls are given as the source filed them. Rule for the calls: active = hit-call score of the fitted dose curve at least 0.9, where 1 is the maximum; inconclusive = response in the unintended direction; inactive = score below 0.9.

Chain of human RAR-related Orphan Receptor beta (RORb), RORB (gene 6096) (Q92753 whole entry, looked up): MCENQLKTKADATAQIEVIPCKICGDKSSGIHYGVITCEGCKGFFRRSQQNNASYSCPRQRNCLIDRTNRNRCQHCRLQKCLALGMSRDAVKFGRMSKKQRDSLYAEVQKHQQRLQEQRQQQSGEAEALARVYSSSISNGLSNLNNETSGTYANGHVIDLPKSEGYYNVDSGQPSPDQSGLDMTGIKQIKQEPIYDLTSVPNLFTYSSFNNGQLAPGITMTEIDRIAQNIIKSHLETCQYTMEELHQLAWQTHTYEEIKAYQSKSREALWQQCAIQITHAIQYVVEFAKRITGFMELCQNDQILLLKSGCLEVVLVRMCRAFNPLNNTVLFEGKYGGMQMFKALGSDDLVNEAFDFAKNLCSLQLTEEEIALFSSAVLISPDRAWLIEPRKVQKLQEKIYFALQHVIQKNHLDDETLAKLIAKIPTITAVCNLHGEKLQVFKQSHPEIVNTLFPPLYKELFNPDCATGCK

The assay addresses human RAR-related Orphan Receptor beta (RORb), RORB (gene 6096) (UniProt Q92753). The experiment in a line: ATG_RORb_TRANS: Attagene TRANS-FACTORIAL HepG2 Assay for human RAR-related Orphan Receptor beta (RORb) (AID 2283010). On the procedure:
ATG_TRANS is a cell-based, multiplexed-readout assay that uses HepG2, a human liver cell line, with measurements taken at 24 hours after chemical dosing in a 24-well plate.ATG_RORb_TRANS is one of 30 assay component(s) measured or calculated from the ATG_TRANS assay. It is designed to make measurements of mRNA induction, a form of inducible reporter, as detected with fluorescence intensity signals by Reverse transcription polymerase chain reaction (RT-PCR) and Capillary electrophoresis technology.Data from the assay component ATG_RORb_TRANS was analyzed into 1 assay endpoint. This assay endpoint, ATG_RORb_TRANS, was analyzed in the positive analysis fitting direction relative to DMSO as the negative control and baseline of activity. Using a type of inducible reporter, measures of mRNA for gain-of-signal activity can be used to understand the reporter gene at the transcription factor-level as they relate to the gene RORB. Furthermore, this assay endpoint can be referred to as a primary readout, because this assay has produced multiple assay endpoints where this one serves a reporter gene function. To generalize the intended target to other relatable targets, this assay endpoint is annotated to the nuclear receptor intended target family, where the subfamily is orphan.
Human liver HepG2 cells are transiently transfected with multiple reporter transcription units (MRTUs) in 6-well plates using FuGene 6 reagent (Roche; 3 ml FuGene/1 mg DNA). The MRTU constructs are regulated by a cis-regulating element (promoter). […] A major difference between the CIS and TRANS system is that in CIS activities of endogenous TFs are measured, whereas the TRANS assay evaluates changes in activities of exogenous, chimeric NR-Gal4 proteins. […] At the end of 24 hour incubation, total RNA was isolated using TriZol reagent (Invitrogen). The isolated RNA is then reverse-transcribed using oligo(dT) primer and Mo-MLV reverse transcriptase (Invitrogen) with DNAse I (Ambion) treatment for 30 min. The one-tenth of the produced cDNA was amplified by PCR using Taq DNA polymerase (Invitrogen) and two reporter sequence-specific primers. The PCR products were fluorescently labeled by primer extension with 6-arboxyfluorescein (6-FAM) 5'-labeled reporter sequence-specific primer (2 min at 95 C, 20 s at 68 C and 10 min at 72 C) and these products were digested with 5U of HpaI (New England Biolabs) for 2h at 37 C. The fragments were purified using Qiaquick PCR columns (Qiagen), analyzed on an ABI 3130xL genetic analyzer (Applied Biosystems) with peak positions identified by using a set of X-rhodamine (ROX)-labeled MapMarker1000 molecular weight standards (BioVentures). The raw capillary electrophoresis data was processed using Attagraph software (Attagene).
For `ClC1=C(Cl)[C@]2(Cl)[C@H]3[C@H]([C@@H]4C=C[C@H]3C4)[C@@]1(Cl)C2(Cl)Cl`, the call was inactive.

On to `[Cl-].[Cl-].[Hg+2]`, for which the call was inactive.

Consider `c1ccc2c(c1)-c1cccc3cccc-2c13`, for which the outcome was inactive.

With `N#CC(Br)(Br)C(N)=O`, the compound was called inactive.

Regarding `C[N+](C)(C)CC1CO1` (configuration not stated), the compound was classed as inactive.

Turning to `Cc1ccc(N)cc1`, the result was inactive.

With `CO[C@@H]1[C@H](OC(=O)NC(=O)CCl)CC[C@]2(CO2)[C@H]1[C@@]1(C)O[C@@H]1CC=C(C)C`, the compound was called inactive.

On to `CCC12COCN1COC2`, for which the outcome was inactive.

In the case of `c1ccc(NNc2ccccc2)cc1`, the call was inactive.

As for `CCCCC(CC)COC(=O)c1ccc(C(=O)OCC(CC)CCCC)c(C(=O)OCC(CC)CCCC)c1` (configuration not stated), the outcome was inactive.

`C[C@]12C=CC3=C4CCC(=O)C=C4CC[C@H]3[C@@H]1CC[C@@H]2O`: the compound was classed as inactive.

As for `O=C(Nc1ccccc1)c1ccccc1I`, the compound was called inactive.

`Nc1cc(Cl)cc(C(=O)O)c1Cl`: the compound was classed as inactive.

`CN(C)c1ccccc1`: the compound was called inactive.

For the compound `CCNS(=O)(=O)C(F)(F)C(F)(F)C(F)(F)C(F)(F)C(F)(F)C(F)(F)C(F)(F)C(F)(F)F`, the compound was classed as inactive.

For the compound `OCCCl`, the outcome was inactive.

Regarding `Cc1ccc(N)c(N)c1`, the call was inactive.

With `CNC(=O)Oc1cccc2c1OC(C)(C)C2`, the compound was called inactive.

In the case of `COC(=O)c1ccccc1N`, the compound was called inactive.

On to `[As]#[In]`, for which the call was inactive.

Regarding `COC(=O)Nc1nc2ccccc2[nH]1`, the compound was called inactive.

As to `O=[N+]([O-])C(Br)(CO)CO`, the compound was called inactive.

The record behind these values is PubChem BioAssay (EPA / NIEHS).
